# Shn3 3UTR inh: reduction of Shn3 3'UTR firefly luciferase signal, primary screen, Schnurri-3 inhibitor project, cell-based, Clone20 osteoblasts, set 2; Clone20 osteoblast Shn3 3'UTR firefly luciferase, 24 h; inhibition, % at 12.5 µM; 360,000 tested, 0.52% active; AID 588674, 2011;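 active = mean inhibition of at least 75% with every replicate also reaching 75%; inconclusive = mean inhibition at least 75% but some replicate below; inactive = mean inhibition below 75%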;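 also: 0% = median of neutral control wells and 100% = pilot-screen positive control compound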
# EWS-Fli block: EWS/Fli-driven NR0B1 reporter inhibitors, primary screen, A673 cells, NR0B1 luciferase, luminescence, MLPCN library; 350,000 tested, 0.67% active; AID 651661, 2012; inhibition, % at 12.6 µM; viability-normalised;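 active = mean inhibition of at least 50% after viability correction, with every replicate also passing that limit; inconclusive = mean reaches 50% but only one of two replicates passes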;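 also: firefly luciferase signal divided by Alamar Blue viability fluorescence both relative to DMSO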
# EBV LMP1 NFkB: EBV LMP1-driven NF-kappaB luciferase reporter inhibitors, primary screen, cell-based, luminescence, single point | 350,000 tested, 0.69% active | LMP1-induced NF-kappaB luciferase reporter cells | inhibition, % at 12.5 µM; in the data active = inhibition above about 41%; inconclusive = no clear call, values can overlap the other calls;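 also: 0% = neutral control wells and 100% = reference inhibitor control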
# LGR2 inh: inhibitors of bursicon-induced LGR2 CRE-luciferase signal, primary screen, cell-based, HEK293, CRE-luciferase reporter, bursicon stimulation; Drosophila bursicon receptor LGR2 (rickets); inhibition, % at 9.99 µM; AID 720647, 2013; 380,000 tested, 0.35% active; bursicon-stimulated, 4 h;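 active = drop in luminescence signal, shown as inhibition above about 50% in the replicate tests, limit read from the data, passing the limit was not always enough; inconclusive = probably only some replicates passing the limit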;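 also: agonist challenge used bursicon conditioned medium at about half maximal strength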
# PAX8 inh HTS: inhibitors of PAX8-driven TPO luciferase reporter, primary screen, RMG-I cells, single concentration; AID 652154, 2013; SteadyGlo, 24 h; 360,000 tested, 1.2% active; inhibition, % at 12.6 µM;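 active = mean replicate inhibition at least 60% with every replicate also reaching 60%; inconclusive = only one of the two criteria is met; inactive = mean below 60% and not all replicates reaching 60%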;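 also: luciferase light reporting Pax8 driven TPO promoter activity; plate controls were median of neutral control wells for no effect and mitoxantrone controls for full effect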
# TRPM1 prom inh: inhibitors of MITF-dependent TRPM1 promoter reporter, primary screen, cell-based, SK-MEL-5, single point, luciferase; SK-MEL-5 TRPM1 promoter luciferase, 24 h; inhibition, % at 12.5 µM; 330,000 tested, 0.83% active;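 active = mean inhibition across replicates of 60% or more, whatever share of single replicates reaches that level; inconclusive = some that reach 60%, reason not given; inactive = mean inhibition across replicates below 60%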
# * marks the source's active call; other numbers are inactive results; ? = inconclusive; / = no result given. Most compounds without a hit are left out; they make up all but 2.2% or so of the library.
SMILES,Shn3 3UTR inh,EWS-Fli block,EBV LMP1 NFkB,LGR2 inh,PAX8 inh HTS,TRPM1 prom inh
C[C@@H]1CN([C@@H](C)CO)C(=O)Cc2cc(NS(=O)(=O)c3ccc(Cl)cc3)ccc2O[C@@H]1CN(C)CC1CCCCC1,/,-9.1,/,7.7,106.3*,/
Oc1c(Cl)cc(Cl)cc1/C=N/Nc1ncc(Br)cn1,90.3*,-2.8,?,-3.7,21.3,66.4*
COc1ccc(OCC(=O)Nc2nccs2)cc1,5.6,26.9,?,66.1*,-5.8,-1.0
COc1ccc(NC(=O)N2CC(=O)N3[C@H](CO)[C@H](c4ccc(-c5ccc(C)cc5)cc4)[C@@H]3C2)cc1,/,-11.2,/,-4.7,-2.5,/
COc1ccc(N2C(=O)c3ccccc3NC2(C)C)cc1,-29.2,-85.5,41.8*,-8.3,-115.1,-52.7
C[C@H](CO)N1C[C@H](C)[C@H](CN(C)Cc2ccc3c(c2)OCO3)OCCCC[C@H](C)Oc2ccc(NC(=O)Nc3ccc(C(F)(F)F)cc3)cc2C1=O,/,76.2*,/,10.0,108.2*,/
C[C@@H]1CN([C@H](C)CO)C(=O)Cc2cc(NC(=O)Cn3cnnn3)ccc2O[C@H]1CN(C)Cc1ccc(-c2ccccc2)cc1,/,-11.7,/,2.0,-2.5,/
CN(C)C(=O)c1ccc(-c2ccc([C@H]3[C@@H](CO)N4CCCCN(S(C)(=O)=O)C[C@@H]34)cc2)cc1,/,/,/,11.5,-13.6,/
COc1ccc(-n2c(-c3cc(-c4ccccc4)sc3N)n[nH]c2=S)cc1,-19.0,7.6,-10.1,-0.5,1.5,-14.6
O=C(NCCS(=O)(=O)NCCc1ccccc1)c1ccc2c(c1)OCO2,-49.8,-21.2,-25.5,1.6,-113.9,-103.3
COc1cccc(C(=O)NNC(=O)Cc2ccc(Cl)cc2)c1,-12.8,8.7,1.9,18.5,16.2,-1.9
C#CCn1c(=NC(=O)c2ccc(S(=O)(=O)N3CCc4ccccc4C3)cc2)sc2cc(S(N)(=O)=O)ccc21,97.3*,/,12.5,/,/,90.4*
C[C@@H]1CN([C@H](C)CO)C(=O)c2cc(NS(C)(=O)=O)ccc2O[C@@H](C)CCCCO[C@@H]1CN(C)S(=O)(=O)c1cn(C)cn1,/,-9.1,/,0.0,/,/
O=C(CCCc1ccccc1)c1ccc2c(c1)OCCO2,52.1,86.4*,61.2*,101.3*,/,77.4*
C[C@H](NC(=O)C[C@H]1CC[C@@H](NC(=O)C2CCOCC2)[C@H](CO)O1)c1ccccc1,/,-4.6,/,5.3,5.7,/
O=C(C[C@@H]1C=C[C@@H](NC(=O)Nc2cc(F)ccc2F)[C@H](CO)O1)NCc1ccccn1,/,3.5,/,-20.5,6.6,/
O=c1[nH]c(Sc2ccc([N+](=O)[O-])cc2[N+](=O)[O-])nc2ccccc12,2.5,-19.1,-5.7,12.6,24.6,6.6
Oc1ccc2ccccc2c1-c1sc(Nc2ccccc2)n[n+]1-c1ccc(F)cc1,-7.2,4.3,0.3,/,13.2,2.0
Cn1cnc([N+](=O)[O-])c1S(=O)(=O)Oc1ccc(Cl)cc1,93.5*,63.8*,-17.5,-9.1,110.3*,68.2*
CN([C@@H](C(=O)OC(C)(C)C)c1ccccc1)S(=O)(=O)c1cccc(S(=O)(=O)N(C)[C@@H](C(=O)OC(C)(C)C)c2ccccc2)c1,47.0,4.1,-5.0,-1.5,3.3,8.4
COc1cc(N2CCC(O)CC2)ccc1Nc1nnc(Cl)c(Nc2ccccc2S(C)(=O)=O)n1,4.2,/,-3.7,/,/,22.7
CC(C)c1nnc(NC(=O)c2cc3ccccc3o2)s1,-94.8,-85.4,-10.6,-15.3,-212.7,-107.7
C[C@H](CO)N1C[C@H](C)[C@@H](CN(C)S(=O)(=O)c2ccc(Cl)cc2)Oc2c(NC(=O)c3nc4ccccc4s3)cccc2C1=O,/,4.9,/,9.1,72.5*,/
CC1(C)CC(N2CCCCC2)=CC(=[N+]2CCCCC2)C1,?,20.4,12.7,8.9,75.0*,56.6
Cc1cccc(N=Nc2ccc(O)c3ncccc23)c1,87.4*,/,52.4*,16.7,52.5,70.8*
SMILES,Shn3 3UTR inh,EWS-Fli block,EBV LMP1 NFkB,LGR2 inh,PAX8 inh HTS,TRPM1 prom inh
CC(C)CCNc1nc(-c2ccco2)c2c(c1C#N)CCCC2,1.9,/,-7.4,2.2,/,7.5
Cc1ccc(S(=O)(=O)Nc2ccc3c(c2)C(=O)N([C@H](C)CO)C[C@@H](C)[C@H](CN(C)C(=O)Nc2ccc(F)cc2)OCCCC[C@@H](C)O3)cc1,/,12.2,/,-22.6,61.0*,/
CC1CCC(C(C)C)C(OC(=O)Cn2c(-c3ccc(Cl)cc3)[n+](C)c3ccccc32)C1 (stereo unspecified),68.0,22.6,10.4,16.8,96.5*,89.5*
CC(C)(C)n1nc(-c2ccc(Cl)cc2)c2c(N)ncnc21,64.2,/,41.7*,/,/,-7.2
Cc1ccc(Nc2c(-c3ccccn3)nc3ccc(C)cn23)cc1,95.4*,24.1,27.8,33.5,41.5,69.9*
COc1ccc2c(c1OC)C(=O)O[C@@H]2[C@H]1c2c(cc3c(c2OC)OCO3)CCN1C,1.0,0.4,-1.6,7.8,/,-10.8
CCCNC(=O)N1CCC2(CC1)CN(C(=O)NC1CCCC1)[C@H](CO)c1[nH]c3cc(OC)ccc3c12,/,20.5,/,3.7,11.4,/
O=C(N/N=C/c1cc(Cl)cc(Cl)c1O)c1ccncc1,42.3,12.4,-4.3,16.7,-1.2,64.0*
C=CC[n+]1c(-c2ccc(OCC)cc2)csc1NNC(=O)Nc1ccccc1,88.0*,/,-2.2,16.3,/,0.4
CC(=O)NC(c1ccco1)c1cc(Cl)c2cccnc2c1O (stereo unspecified),51.1,8.5,/,22.4,33.8,/
COCC(=O)Nc1ccc2c(c1)C(=O)N(C)C[C@H](OC)[C@H](C)CN(CC1CC1)[C@@H](C)CO2,/,-1.5,/,4.0,8.8,/
O=C(C[C@@H]1C=C[C@H](NC(=O)C2CCC2)[C@H](CO)O1)NC1CCC1,/,-2.5,/,2.9,-5.0,/
C[C@@H]1CCCCO[C@@H](CN(C)C(=O)NC2CCCCC2)[C@@H](C)CN([C@@H](C)CO)C(=O)c2cc(NS(=O)(=O)c3cn(C)cn3)ccc2O1,/,/,/,2.8,-17.0,/
CN(C)CCOc1ccc(-c2c(-c3ccccc3)sc3ccccc23)cc1,37.0,41.0,-16.9,12.1,80.0*,61.0*
COc1ccc(S(=O)(=O)N(C)C[C@H]2Oc3c(NS(C)(=O)=O)cccc3C(=O)N([C@@H](C)CO)C[C@H]2C)cc1,/,-1.2,/,-8.8,-10.1,/
Fc1ccc(-[n+]2nc(Nc3ccccc3)sc2-c2c3ccccc3cc3ccccc23)cc1,56.5,31.3,1.1,26.0,86.4*,42.2
O=C1/C(=C\c2ccsc2)N2CCC1CC2,0.8,7.3,-1.8,-8.4,13.6,-5.2
COc1ccc(C#Cc2ccc([C@@H]3[C@H](CO)N4CCCCN(C(=O)Nc5ccccc5)C[C@@H]34)cc2)cc1,/,69.7*,/,-13.4,54.0,/

# Assay outcomes from PubChem BioAssay.
